Results: the supplement of paper PMC12067093, “Discovery and optimisation of a covalent ligand for TRIM25 and its application to targeted protein ubiquitination” (Chemical Science, 2025)
Targets with the largest changes are over-represented here; the source holds about 21,000 in all.

These targets were tested with CC1Cc2ccccc2N1C(=O)C1CCCN(C1)C(=O)CCl (mixture of isomers) [TRIM25 ligand 11 (diastereomer mixture)] (assay: probe-labelled cysteine peptide fold change vs DMSO (competition) (log2 fold change); higher = less target engagement (more negative = stronger competition)). Conditions: 10 µM; THP-1; incubation time: 4 h.
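Also: competitive chemoproteomic profiling in live THP-1 cells with an iodoacetamide desthiobiotin (IA-DTB) probe, comparing probe-labelled peptide intensities in compound-treated cells against DMSO-treated controls.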

Chain of UniProt P51991 (P51991 whole entry, looked up): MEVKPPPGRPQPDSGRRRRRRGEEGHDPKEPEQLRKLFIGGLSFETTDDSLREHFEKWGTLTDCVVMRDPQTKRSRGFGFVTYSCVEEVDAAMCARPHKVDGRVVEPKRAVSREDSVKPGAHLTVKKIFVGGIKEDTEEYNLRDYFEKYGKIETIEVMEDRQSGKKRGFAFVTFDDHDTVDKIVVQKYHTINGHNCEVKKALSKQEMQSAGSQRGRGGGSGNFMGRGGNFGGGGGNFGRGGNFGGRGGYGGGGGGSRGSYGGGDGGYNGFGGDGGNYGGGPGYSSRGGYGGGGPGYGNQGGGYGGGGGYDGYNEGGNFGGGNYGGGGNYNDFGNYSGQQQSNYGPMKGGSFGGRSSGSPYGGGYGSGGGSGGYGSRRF
Chain of UniProt P04406 (P04406 whole entry, looked up): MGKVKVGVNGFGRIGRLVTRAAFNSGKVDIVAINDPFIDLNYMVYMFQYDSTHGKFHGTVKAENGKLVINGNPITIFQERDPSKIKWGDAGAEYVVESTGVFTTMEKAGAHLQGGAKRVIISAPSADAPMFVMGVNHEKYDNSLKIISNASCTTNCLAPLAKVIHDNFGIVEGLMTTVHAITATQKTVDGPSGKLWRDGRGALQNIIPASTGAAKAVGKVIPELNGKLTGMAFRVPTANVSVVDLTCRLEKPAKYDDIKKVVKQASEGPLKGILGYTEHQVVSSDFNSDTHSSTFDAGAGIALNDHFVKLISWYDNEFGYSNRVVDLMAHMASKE
Chain of UniProt P34932 (P34932 whole entry, looked up): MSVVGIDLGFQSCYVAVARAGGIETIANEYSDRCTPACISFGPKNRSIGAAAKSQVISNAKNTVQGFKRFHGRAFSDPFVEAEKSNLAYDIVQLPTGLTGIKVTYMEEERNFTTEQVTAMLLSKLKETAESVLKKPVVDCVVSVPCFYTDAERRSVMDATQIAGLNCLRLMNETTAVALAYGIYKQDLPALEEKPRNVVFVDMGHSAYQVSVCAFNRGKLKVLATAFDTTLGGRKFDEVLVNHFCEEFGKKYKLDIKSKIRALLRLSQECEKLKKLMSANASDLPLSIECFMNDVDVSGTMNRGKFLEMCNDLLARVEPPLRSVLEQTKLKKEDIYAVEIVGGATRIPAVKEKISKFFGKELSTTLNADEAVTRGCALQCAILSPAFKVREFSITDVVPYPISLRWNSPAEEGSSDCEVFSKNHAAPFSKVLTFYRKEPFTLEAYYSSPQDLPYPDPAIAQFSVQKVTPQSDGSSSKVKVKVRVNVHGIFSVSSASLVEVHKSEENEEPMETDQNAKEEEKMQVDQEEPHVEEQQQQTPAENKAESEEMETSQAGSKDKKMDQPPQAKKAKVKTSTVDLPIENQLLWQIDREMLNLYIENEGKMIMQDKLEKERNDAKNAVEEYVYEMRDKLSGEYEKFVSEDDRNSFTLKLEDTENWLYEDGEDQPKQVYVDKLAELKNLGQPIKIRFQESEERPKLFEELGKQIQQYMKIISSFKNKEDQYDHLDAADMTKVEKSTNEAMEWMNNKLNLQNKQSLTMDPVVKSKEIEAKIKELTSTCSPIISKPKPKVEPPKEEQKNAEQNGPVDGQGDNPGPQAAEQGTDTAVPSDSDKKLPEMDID
Chain of UniProt Q00403 (Q00403 whole entry, looked up): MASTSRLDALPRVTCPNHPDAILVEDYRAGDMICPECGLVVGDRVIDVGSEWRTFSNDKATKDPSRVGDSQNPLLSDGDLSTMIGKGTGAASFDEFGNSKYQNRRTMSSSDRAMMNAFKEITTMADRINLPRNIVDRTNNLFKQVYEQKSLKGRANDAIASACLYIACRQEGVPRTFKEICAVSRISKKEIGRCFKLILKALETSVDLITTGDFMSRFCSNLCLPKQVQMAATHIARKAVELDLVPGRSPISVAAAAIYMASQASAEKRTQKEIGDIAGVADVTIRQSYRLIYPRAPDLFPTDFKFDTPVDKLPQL
Chain of UniProt P48506 (P48506 whole entry, looked up): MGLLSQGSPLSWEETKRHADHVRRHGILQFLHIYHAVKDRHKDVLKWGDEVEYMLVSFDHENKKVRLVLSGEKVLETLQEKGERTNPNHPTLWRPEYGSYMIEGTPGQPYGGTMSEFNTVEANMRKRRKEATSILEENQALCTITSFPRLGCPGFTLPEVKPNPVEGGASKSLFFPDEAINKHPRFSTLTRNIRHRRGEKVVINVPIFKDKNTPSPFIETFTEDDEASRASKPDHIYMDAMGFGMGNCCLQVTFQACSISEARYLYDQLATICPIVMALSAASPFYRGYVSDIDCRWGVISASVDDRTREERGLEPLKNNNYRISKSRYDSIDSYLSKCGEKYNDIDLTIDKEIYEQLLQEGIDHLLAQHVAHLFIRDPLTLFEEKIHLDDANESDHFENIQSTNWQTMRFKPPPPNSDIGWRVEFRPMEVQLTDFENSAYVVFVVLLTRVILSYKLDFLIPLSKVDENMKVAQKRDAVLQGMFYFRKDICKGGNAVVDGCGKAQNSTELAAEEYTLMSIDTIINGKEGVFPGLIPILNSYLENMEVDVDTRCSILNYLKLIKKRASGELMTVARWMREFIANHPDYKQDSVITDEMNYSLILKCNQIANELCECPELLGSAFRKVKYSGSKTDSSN
Chain of UniProt P51858 (P51858 whole entry, looked up): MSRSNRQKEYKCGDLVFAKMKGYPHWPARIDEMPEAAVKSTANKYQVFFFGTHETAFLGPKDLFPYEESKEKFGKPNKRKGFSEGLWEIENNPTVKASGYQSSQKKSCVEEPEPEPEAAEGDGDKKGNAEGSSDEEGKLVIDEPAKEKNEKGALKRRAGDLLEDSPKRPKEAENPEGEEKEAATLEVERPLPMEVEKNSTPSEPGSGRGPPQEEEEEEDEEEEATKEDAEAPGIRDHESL
Chain of UniProt Q8NEC7 (Q8NEC7 whole entry, looked up): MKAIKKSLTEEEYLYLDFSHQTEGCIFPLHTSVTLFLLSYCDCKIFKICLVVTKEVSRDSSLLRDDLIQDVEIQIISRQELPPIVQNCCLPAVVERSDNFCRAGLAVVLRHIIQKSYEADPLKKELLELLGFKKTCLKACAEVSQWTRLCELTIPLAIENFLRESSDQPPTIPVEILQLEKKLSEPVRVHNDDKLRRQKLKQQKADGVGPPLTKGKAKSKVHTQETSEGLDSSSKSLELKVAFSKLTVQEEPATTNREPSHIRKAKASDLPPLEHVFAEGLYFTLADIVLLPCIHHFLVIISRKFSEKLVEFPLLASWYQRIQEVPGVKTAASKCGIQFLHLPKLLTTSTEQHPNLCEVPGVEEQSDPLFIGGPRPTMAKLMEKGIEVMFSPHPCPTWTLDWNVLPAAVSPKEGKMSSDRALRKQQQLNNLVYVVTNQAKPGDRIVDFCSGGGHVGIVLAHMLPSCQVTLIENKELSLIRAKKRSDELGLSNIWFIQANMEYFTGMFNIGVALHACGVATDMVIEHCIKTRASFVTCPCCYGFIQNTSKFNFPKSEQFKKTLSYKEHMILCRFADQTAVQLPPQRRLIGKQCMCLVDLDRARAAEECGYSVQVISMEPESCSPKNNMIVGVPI
Chain of UniProt Q0VDF9 (Q0VDF9 whole entry, looked up): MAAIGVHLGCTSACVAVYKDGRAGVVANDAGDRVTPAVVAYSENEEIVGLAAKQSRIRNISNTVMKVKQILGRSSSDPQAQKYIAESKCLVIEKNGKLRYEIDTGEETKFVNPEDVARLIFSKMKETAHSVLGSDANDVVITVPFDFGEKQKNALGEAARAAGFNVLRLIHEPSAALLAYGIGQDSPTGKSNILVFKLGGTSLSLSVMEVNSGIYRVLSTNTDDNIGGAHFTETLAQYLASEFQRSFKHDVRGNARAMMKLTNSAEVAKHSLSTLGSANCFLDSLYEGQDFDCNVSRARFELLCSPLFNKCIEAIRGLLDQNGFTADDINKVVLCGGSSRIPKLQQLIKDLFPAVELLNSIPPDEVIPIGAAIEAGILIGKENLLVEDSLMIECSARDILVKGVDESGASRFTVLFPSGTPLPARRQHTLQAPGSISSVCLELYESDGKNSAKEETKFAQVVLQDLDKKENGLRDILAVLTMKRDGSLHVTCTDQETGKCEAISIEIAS
Chain of UniProt Q8TD30 (Q8TD30 whole entry, looked up): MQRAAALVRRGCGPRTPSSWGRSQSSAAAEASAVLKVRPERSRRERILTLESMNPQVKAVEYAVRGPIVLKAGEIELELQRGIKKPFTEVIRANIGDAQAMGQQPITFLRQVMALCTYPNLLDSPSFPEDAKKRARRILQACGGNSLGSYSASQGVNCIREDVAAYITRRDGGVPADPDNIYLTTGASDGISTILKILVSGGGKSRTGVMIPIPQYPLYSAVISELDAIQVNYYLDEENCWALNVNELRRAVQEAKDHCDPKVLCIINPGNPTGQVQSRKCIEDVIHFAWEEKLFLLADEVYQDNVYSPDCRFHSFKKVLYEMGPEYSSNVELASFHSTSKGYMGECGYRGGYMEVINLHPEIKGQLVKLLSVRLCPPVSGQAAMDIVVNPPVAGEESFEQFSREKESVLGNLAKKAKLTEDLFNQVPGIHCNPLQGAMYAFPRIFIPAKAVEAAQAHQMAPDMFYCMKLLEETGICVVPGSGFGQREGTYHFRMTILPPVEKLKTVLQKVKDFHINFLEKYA
Chain of UniProt O14929 (O14929 whole entry, looked up): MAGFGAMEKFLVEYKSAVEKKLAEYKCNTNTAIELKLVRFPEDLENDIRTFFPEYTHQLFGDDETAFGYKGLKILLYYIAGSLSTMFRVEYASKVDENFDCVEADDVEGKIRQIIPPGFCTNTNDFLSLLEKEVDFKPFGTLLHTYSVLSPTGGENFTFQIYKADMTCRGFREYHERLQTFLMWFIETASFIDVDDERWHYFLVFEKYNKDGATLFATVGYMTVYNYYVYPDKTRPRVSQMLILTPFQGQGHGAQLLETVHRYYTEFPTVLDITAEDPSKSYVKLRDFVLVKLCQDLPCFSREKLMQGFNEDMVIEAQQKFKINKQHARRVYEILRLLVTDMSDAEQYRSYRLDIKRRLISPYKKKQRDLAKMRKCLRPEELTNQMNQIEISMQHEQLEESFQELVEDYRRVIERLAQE

Target	probe-labelled cysteine peptide fold change
GSDMD_P57764_268_CLHNFLTDGVPAEGAFTEDFQGLRAEVETISK (UniProt P57764)	0.377
HNRNPA3_P51991_64_WGTLTDCVVMRDPQTKR (UniProt P51991)	-0.717
HSPA2_P54652_191_GCAGGEK (UniProt P54652)	-0.0761
GSTCD_Q8NEC7_571_EHMILCR (UniProt Q8NEC7)	0.0436
GPT2_Q8TD30_281_CIEDVIHFAWEEK (UniProt Q8TD30)	0.213
HPCAL1_P37235_185_LLQCDPSSASQF<|>HPCA_P84074_185_LLQCDPSSASQF (UniProt P84074+P37235)	0.00885
GPATCH8_Q9UKJ3_795_HKGELPPSSCQR (UniProt Q9UKJ3)	-0.186
HSPA14_Q0VDF9_394_ENLLVEDSLMIECSAR (UniProt Q0VDF9)	-0.368
GCLM_P48507_72_EFPDVLECTVSHAVEK (UniProt P48507)	0.0379
GAPDH_P04406_247_VPTANVSVVDLTCRLEK (UniProt P04406)	-0.778
HMGCL_P35914_141_NINCSIEESFQR (UniProt P35914)	0.0699
HNRNPM_P52272_676_DKFNECGHVLYADIK (UniProt P52272)	-0.633
HADH_Q16836_211_ALGKHPVSCK (UniProt Q16836)	-0.647
GAPVD1_Q14C86_293_TLSCVDRLEVGEVR (UniProt Q14C86)	0.185
GALNT1_Q10472_482_TDDLCLDVSK (UniProt Q10472)	0.0604
HADHA_P40939_97+110_PGCFIAGADINMLAACK (UniProt P40939)	-0.0879
GCLC_P48506_295_GYVSDIDCR (UniProt P48506)	0.0316
HK2_P52789_133_GSGTQLFDHIAECLANFMDK (UniProt P52789)	0.165
GART_P22102_93_SAGVQCFGPTAEAAQLESSK (UniProt P22102)	0.0151
H2AFY_O75367_276_FVIHCNSPVWGADKCEELLEK (UniProt O75367)	-0.321

Target	probe-labelled cysteine peptide fold change
GTF3C3_Q9Y5Q9_810_GPCQESFYNLGR (UniProt Q9Y5Q9)	0.136
GNAI2_P04899_287_ITHSPLTICFPEYTGANKYDEAASYIQSK (UniProt P04899)	-0.134
GART_P22102_941_GSNAHEQALETGVTVTGCTVHFVAEDVDAGQIILQEAVPVKR (UniProt P22102)	-0.0918
GEMIN4_P57678_210_LRSDPDACPTMPLLAMLLR (UniProt P57678)	-0.252
HARS_P12081_379_KVPCVGLSIGVER (UniProt P12081)	-0.0416
GATM_P50440_131_KAVAEIEEMCNILK (UniProt P50440)	-0.271
GNAQ_P50148_144_SLWNDPGIQECYDR (UniProt P50148)	-0.0686
HDGF_P51858_108_KSCVEEPEPEPEAAEGDGDKK (UniProt P51858)	-0.541
GCN1_Q92616_2136_LGTPDEQLEMANCQAVILSVEDDTGHR (UniProt Q92616)	0.097
HNRNPAB_Q99729_224_KFHTVSGSKCEIK (UniProt Q99729)	-0.654
GTPBP1_O00178_515_YQAMVHCGSIR (UniProt O00178)	-0.0472
HSPA4_P34932_213_NVVFVDMGHSAYQVSVCAFNR (UniProt P34932)	0.1
GDI2_P50395_302_VICILSHPIK (UniProt P50395)	-0.0268
GTF2B_Q00403_37_AGDMICPECGLVVGDR (UniProt Q00403)	0.000693
HAT1_O14929_168_ADMTCR (UniProt O14929)	0.0223
GMPS_P49915_456_VICAEEPYICK (UniProt P49915)	0.0291
HSPBP1_Q9NZL4_269_GTLCSMGMVQQLVALVR (UniProt Q9NZL4)	0.0217
HGD_Q93099_180_MLVQPNEICVIQR (UniProt Q93099)	0.479
HADHA_P40939_349_ALMGLYHGQVLCKK (UniProt P40939)	-0.452

Same assay, conditions: 50 µM; THP-1; incubation time: 4 h

Target	probe-labelled cysteine peptide fold change
GSDMD_P57764_268_CLHNFLTDGVPAEGAFTEDFQGLRAEVETISK (UniProt P57764)	0.487
HNRNPA3_P51991_64_WGTLTDCVVMRDPQTKR (UniProt P51991)	-0.524
HSPA2_P54652_191_GCAGGEK (UniProt P54652)	-0.123
GSTCD_Q8NEC7_571_EHMILCR (UniProt Q8NEC7)	0.126
GPT2_Q8TD30_281_CIEDVIHFAWEEK (UniProt Q8TD30)	0.0432
HPCAL1_P37235_185_LLQCDPSSASQF<|>HPCA_P84074_185_LLQCDPSSASQF (UniProt P84074+P37235)	-0.0604
GPATCH8_Q9UKJ3_795_HKGELPPSSCQR (UniProt Q9UKJ3)	-0.0452
HSPA14_Q0VDF9_394_ENLLVEDSLMIECSAR (UniProt Q0VDF9)	-0.17
GCLM_P48507_72_EFPDVLECTVSHAVEK (UniProt P48507)	0.0286
GAPDH_P04406_247_VPTANVSVVDLTCRLEK (UniProt P04406)	-0.389
HMGCL_P35914_141_NINCSIEESFQR (UniProt P35914)	0.161
HNRNPM_P52272_676_DKFNECGHVLYADIK (UniProt P52272)	-0.474
HADH_Q16836_211_ALGKHPVSCK (UniProt Q16836)	-0.601
GAPVD1_Q14C86_293_TLSCVDRLEVGEVR (UniProt Q14C86)	0.128
GALNT1_Q10472_482_TDDLCLDVSK (UniProt Q10472)	0.00641
HADHA_P40939_97+110_PGCFIAGADINMLAACK (UniProt P40939)	0.186
GCLC_P48506_295_GYVSDIDCR (UniProt P48506)	0.199
HK2_P52789_133_GSGTQLFDHIAECLANFMDK (UniProt P52789)	-0.083
GART_P22102_93_SAGVQCFGPTAEAAQLESSK (UniProt P22102)	-0.0827
H2AFY_O75367_276_FVIHCNSPVWGADKCEELLEK (UniProt O75367)	-0.0894

Target	probe-labelled cysteine peptide fold change
GTF3C3_Q9Y5Q9_810_GPCQESFYNLGR (UniProt Q9Y5Q9)	0.284
GNAI2_P04899_287_ITHSPLTICFPEYTGANKYDEAASYIQSK (UniProt P04899)	-0.103
GART_P22102_941_GSNAHEQALETGVTVTGCTVHFVAEDVDAGQIILQEAVPVKR (UniProt P22102)	0.156
GEMIN4_P57678_210_LRSDPDACPTMPLLAMLLR (UniProt P57678)	-0.0506
HARS_P12081_379_KVPCVGLSIGVER (UniProt P12081)	-0.0375
GATM_P50440_131_KAVAEIEEMCNILK (UniProt P50440)	-0.2
GNAQ_P50148_144_SLWNDPGIQECYDR (UniProt P50148)	-0.0854
HDGF_P51858_108_KSCVEEPEPEPEAAEGDGDKK (UniProt P51858)	-0.677
GCN1_Q92616_2136_LGTPDEQLEMANCQAVILSVEDDTGHR (UniProt Q92616)	-0.0335
HNRNPAB_Q99729_224_KFHTVSGSKCEIK (UniProt Q99729)	-0.0882
GTPBP1_O00178_515_YQAMVHCGSIR (UniProt O00178)	0.0726
HSPA4_P34932_213_NVVFVDMGHSAYQVSVCAFNR (UniProt P34932)	0.0909
GDI2_P50395_302_VICILSHPIK (UniProt P50395)	-0.00641
GTF2B_Q00403_37_AGDMICPECGLVVGDR (UniProt Q00403)	0.073
HAT1_O14929_168_ADMTCR (UniProt O14929)	0.0285
GMPS_P49915_456_VICAEEPYICK (UniProt P49915)	0.0222
HSPBP1_Q9NZL4_269_GTLCSMGMVQQLVALVR (UniProt Q9NZL4)	0.156
HGD_Q93099_180_MLVQPNEICVIQR (UniProt Q93099)	0.382
HADHA_P40939_349_ALMGLYHGQVLCKK (UniProt P40939)	-0.365
